MsrA inh: inhibitors of bovine MsrA; purified bovine MsrA, absorbance read-out; inhibition, % at 15.5 µM; actives 0.75% (n = 360,000)
SMARCA2 activ: activators of SMARCA2 function; MG213 cells, MMTV-luciferase reporter, dexamethasone, overnight; activation, % at 9.1 µM; actives 1% (n = 370,000); in the data active means activation above about 7.8%
MsrA act: activators of bovine methionine sulfoxide reductase A; purified bovine MsrA, absorbance read-out; activation, % at 10.6 µM; actives 0.3% (n = 360,000); AID 602163; in the data active means activation above about 7.5%
ABCB6 inh MLPCN: blocks the human ABCB6 transporter; actives 0.19% (n = 360,000); fluorescence ratio to DMSO, % at 10 µM; K562-ABCB6 porphyrin accumulation, flow cytometry, 1 h; hits give low values;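 active means fluorescence ratio to DMSO below 75%, the collection mean minus 3 SD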;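 further: signal is porphyrin accumulated inside mitochondria; lower ratio means ABCB6 inhibition with less porphyrin fluorescence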
MsrA inh confirm: bovine MsrA inhibition, confirmed; shares compounds with MsrA inh; purified bovine MsrA, absorbance read-out; inhibition, % at 15.5 µM; actives 41% (n = 2,300); AID 651822;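 further: coupled to thioredoxin reductase with NADPH and selenocystamine and DMSO as substrate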
Numbers stand for hits; - = inactive; . = not tested or not shown. Rows were chosen to be rich in hits. Some 2.1% of all compounds tested hit in one or more screens of this group. Unless noted, no stated cut-off is given here; in the data, active means inhibition above about 4.5%; inactive means the rest.

SMILES	MsrA inh	SMARCA2 activ	MsrA act	ABCB6 inh MLPCN	MsrA inh confirm
CCC(=O)Nc1cc(-c2nn3c(C)nnc3s2)ccc1C	-	-	-	-	.
Fc1ccc2cc(C3=CCCCC3)ncc2c1	-	-	.	.	.
Cc1occc1-c1nnc(-c2cc([N+](=O)[O-])cc([N+](=O)[O-])c2)o1	7.7	-	-	-	-
COc1ccc(C(NC(=O)C2CCN(CCCOc3ccccc3)CC2)c2cccs2)cc1 (stereo not drawn)	-	-	-	-	.
COP(=O)(O)C(Cc1ccccc1)NC(=O)OCc1ccccc1 (stereo not drawn)	.	-	.	.	.
Cc1cc(=O)[nH]c(N/N=C/c2ccc(N(C)C)cc2)n1	7.6	-	-	-	6.2
O=C(N/C(=C/c1cccs1)c1nc2ccccc2[nH]1)c1ccccc1	5.1	-	-	-	6.0
Cc1ccc(F)cc1NC(=O)/C=C/c1ccc(S(=O)(=O)N2CCOCC2)cc1	-	-	-	-	.
N#CCCN(/N=C/c1cccnc1)C1=NS(=O)(=O)c2ccccc21	-	-	-	-	.
CC(C)Oc1ccc(CN2CCC2(C)C(=O)NCc2cccc3ccccc23)cc1 (stereo not drawn)	-	-	-	-	.
CC(=O)CC[C@H]1CC[C@]2(CCCN(C(=O)c3ccc4ccccc4n3)C2)O1	.	-	.	.	.
Cn1cc(C(=O)N/N=C/c2cccs2)c2ccccc21	5.2	-	-	-	5.2
CCOC(=O)c1ccc(NC(=O)CSc2nnc(SCc3cccc4ccccc34)s2)cc1	.	-	.	.	.
COCCn1c(=NC(=O)c2ccc3c(c2)OCCO3)sc2cc(S(N)(=O)=O)ccc21	6.2	-	-	-	-
COCCCN1C(=O)C(=O)/C(=C(/O)c2ccc(OC(C)C)cc2)C1c1cccnc1 (stereo not drawn)	-	-	-	-	.
COC(=O)C[C@@H]1CC[C@H]2[C@@H](COc3ccc(NC(=O)c4ccc(Cl)cc4)cc3C(=O)N2C)O1	.	-	.	.	.
COc1cccc(/C=C/C(=O)c2cccc([N+](=O)[O-])c2)c1OC	-	-	-	-	.
CC(=O)c1ccc(N2CCN(S(=O)(=O)c3c(C(=O)N4CCCC4)c(C)n(C)c3C)CC2)cc1	5.1	-	-	-	-
COc1cc(C)c(/C=C/C(C)=C/C=C/C(C)=C/C(=O)O)c(C)c1C	4.7	-	-	-	-
CCOC(=O)/C(C#N)=C1/C=CN(C)C=N1	7.4	-	-	-	5.7
Cc1cc(/C=C(\C#N)C(=O)O)c(C)n1CC(C)C	7.2	-	-	-	-
O=S1(=O)CC2c3ccc(F)cc3CN2CN1CCc1ccccc1 (stereo not drawn)	.	-	.	.	.
O=S1(=O)c2ccccc2-c2c(nnn2Cc2ccccc2)CN1C1CC1	.	-	.	.	.
CN(C)c1ccc(C=NCC2COc3ccccc3O2)cc1 (stereo not drawn)	5.5	-	-	-	5.2
C/C(=N\NC(=O)c1ccc(N/N=C(\C)c2ccncc2)cc1)c1ccncc1	5.8	-	-	-	6.2
SMILES	MsrA inh	SMARCA2 activ	MsrA act	ABCB6 inh MLPCN	MsrA inh confirm
CCOC(=O)[C@@]12CN(C(=O)OC(C)(C)C)CC=C1N(Cc1ccc(OC)cc1)C(=O)[C@H]2CC(=O)N1CCCCC1	.	-	.	.	.
N#C/C(=C\c1cccs1)C(=O)NCc1cccnc1	5.5	-	-	-	-
CCCc1cc(=O)oc2c3c(cc(OCC(=O)N4CCC(C(=O)O)CC4)c12)OC(C)(C)CC3	5.0	-	-	-	-
CCOC(=O)[C@]12CCCC=C1N(Cc1ccc3c(c1)OCO3)C(=O)[C@H](CC(=O)NCCc1ccccc1OC)C2	-	-	-	-	.
N#Cc1c(NC(=O)CSC2=NCCS2)sc2c1CCCC2	-	-	-	-	.
NC(=N\N=Cc1ccccc1)/C(N)=N/N=Cc1ccccc1	-	-	-	-	.
O=C(Cn1nc2ccccc2n1)N/N=C/c1cc([N+](=O)[O-])ccc1O	4.7	-	-	-	-
Cc1c(Cc2ccccc2)c(=O)oc2c(CN(C)C)c(O)c(Cl)cc12	-	-	-	-	.
C=CC[C@@H]1NN2C(=O)[C@@H](CCCC)[C@@H]3c4ccccc4C=NN3[C@@H]2c2ccccc21	.	-	.	.	.
N#Cc1cn(-c2ccccc2)nc1-c1ccco1	5.2	-	-	-	-
O=C(N/N=C/C=C/c1ccccc1)c1ccc(Br)cc1	-	-	-	-	.
O=C(Cc1cccs1)N1CCN(S(=O)(=O)c2ccccc2)CC1	-	-	-	-	.
N#C/C(=N\O)c1nc2ccccc2s1	4.7	-	-	-	-
O=C(CN1CCCc2ccccc21)NCc1ccccc1F	.	-	.	.	.
COc1cc(/C=N/Nc2ncnc3sc4c(c23)CCC4)ccc1O	5.5	-	-	-	-
Cn1ccnc1C(=O)O[C@@H]1CCC[C@@]2(C(=O)N(Cc3ccccc3)c3ccccc32)[C@H]1NC(=O)CCc1ccccc1	.	-	.	.	.
CCCCCCN1CCS(=O)(=O)N(Cc2ccccc2)C(C(=O)OC)C1 (stereo not drawn)	.	-	.	.	.
